Cardio protect: protects H9c2 cardiomyocytes from peroxide injury | AID 588492 | protection from H2O2 cell death, % at 20 µM | 0.63% of 360,000 active | H2O2 injury protection, ATPLite, 2 h;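 active = compounds giving at least 50% protection of heart cells from peroxide-induced death in the single-dose screen, raw or plate-pattern-corrected value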
H9c2 TAG inh: triacylglycerol accumulation inhibition; H9c2 cells, Nile Red lipid (TAG) fluorescence; cells loaded with 200 µM oleic acid; 0.66% of 230,000 active; inhibition, % at 12.5 µM; AID 651582;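 active = pattern-corrected inhibition of lipid staining of at least 50% with the nuclear-stain viability signal not falling by more than 50%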
Jurkat NFkB inh: inhibitors of the PMA/ionomycin-induced NF-kB reporter in Jurkat cells | PMA/ionomycin-induced NF-kB luciferase reporter, luminescence | inhibition, % at 4 µM | 0.53% of 330,000 active; in the data active = inhibition above about 50%
NR2F2 inh: blocks human COUP-TFII nuclear receptor; AID 686940; inhibition, % at 8.6 µM; P24468; HEK293T NGFI-A luciferase reporter, luminescence; 0.7% of 370,000 active;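 active = inhibition above a per-plate cutoff, mean inhibition of test wells between control levels plus 3 SD, cut at about 38% in these data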;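 note: cells cotransfected with COUP-TFII expression vector driving the NGFI-A reporter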
Target sequence (P24468 whole entry, looked up): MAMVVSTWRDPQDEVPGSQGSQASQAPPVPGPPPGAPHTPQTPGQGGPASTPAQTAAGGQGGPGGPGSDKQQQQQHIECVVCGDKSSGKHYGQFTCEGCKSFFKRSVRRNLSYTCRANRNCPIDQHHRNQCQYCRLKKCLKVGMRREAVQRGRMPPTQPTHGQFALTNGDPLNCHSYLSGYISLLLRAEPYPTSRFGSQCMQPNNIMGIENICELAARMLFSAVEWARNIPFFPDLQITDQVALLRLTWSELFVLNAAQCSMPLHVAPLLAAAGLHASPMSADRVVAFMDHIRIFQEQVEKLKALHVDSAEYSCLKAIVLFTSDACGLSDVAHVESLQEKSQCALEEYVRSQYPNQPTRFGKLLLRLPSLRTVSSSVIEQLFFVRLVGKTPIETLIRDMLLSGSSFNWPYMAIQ
Gli-Sufu block: Gli-Sufu pathway antagonism; Sufu-KO-LIGHT fibroblasts, Gli luciferase reporter luminescence; inhibition, % at 5 µM; 0.74% of 340,000 active; AID 588413;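 active = inhibition above about 55%, limit read from the data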
697 NFkB inh: lowers PMA/ionomycin-induced NF-kB signal in 697 B cells | 697 B-cell NF-kB luciferase reporter, 16 h | inhibition, % at 4 µM | 0.33% of 330,000 active; in the data active = inhibition above about 35%
Jurkat NFkB conf: inhibitors of the PMA/ionomycin-induced NF-kB reporter in Jurkat cells, retest. shares compounds with Jurkat NFkB inh. Jurkat NF-kB luciferase, 16 h. inhibition, % at 4 µM. 27% of 2,700 active;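 active = inhibition reaching about 45% at 4 µM in either replicate, limit read from the data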
697 NFkB conf: lowers PMA/ionomycin-induced NF-kB signal in 697 B cells | inhibition, % at 4 µM | shares compounds with 697 NFkB inh | 697 B-cell NF-kB luciferase, 16 h | AID 449746 | 35% of 2,000 active; in the data active = inhibition mostly above about 28%, no sharp cut-off; inactive = mostly below about 22%
Gli-Sufu confirm: confirmation of Gli-SUFU pathway antagonists; inhibition, % at 5 µM; Sufu-KO-LIGHT cells, Gli luciferase reporter, luminescence; 40% of 2,500 active; shares compounds with Gli-Sufu block;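 active = mean inhibition at 5 µM reaching about 45%, limit read from the data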
Gli cytotox: counter-screen for Gli-SUFU antagonists: cytotoxicity; 32% of 2,500 active; Sufu-KO-LIGHT cells cytotoxicity, ATP luminescence; cytotoxicity, % at 5 µM; AID 651994; shares compounds with Gli-Sufu block;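 active = mean cytotoxicity at 5 µM above about 25%, limit read from the data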;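 note: cells exposed to compound overnight for roughly 16 to 18 hours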
Wnt3a counter: Wnt3a reporter inhibition counter-screen. inhibition, % at 6.25 µM. AID 651995. Wnt-LIGHT cells, Wnt3a-driven luciferase reporter, luminescence. shares compounds with Gli-Sufu block. 20% of 2,500 active;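 active = mean inhibition above about 25%, limit read from the data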
VP16 Luc counter: VP16 inhibition counter-screen for COUP-TFII; HEK293 Gal4-VP16 luciferase reporter, luminescence; shares compounds with NR2F2 inh; AID 687007; 25% of 2,500 active; inhibition, % at 8.5 µM; in the data active = inhibition above about 13%
NR2F2 inh conf: confirmation of human COUP-TFII (NR2F2) inhibitors; AID 687008; shares compounds with NR2F2 inh; HEK293 NGFI-A luciferase reporter, luminescence; inhibition, % at 8.5 µM; 45% of 2,500 active;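 active = mean inhibition over three repeats above a set limit taken from the earlier primary screen, cut at about 38% in these data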
Hits are given with their value; 0 = inactive; - = not tested or not shown. Rows were chosen to be rich in hits. Some 2.6% of all compounds tested hit in one or more screens of this group.

SMILES | Cardio protect | H9c2 TAG inh | Jurkat NFkB inh | NR2F2 inh | Gli-Sufu block | 697 NFkB inh | Jurkat NFkB conf | VP16 Luc counter | NR2F2 inh conf | others
C=C1C(=O)OC2C1CCC(C)C1C=CC(=O)C12C (stereo not drawn) | 0 | 0 | - | 0 | 0 | - | - | - | -
CCOc1cc(S(=O)(=O)NCc2ccncc2)ccc1Cl | 0 | - | 64.9 | 74.5 | 78.5 | 58.5 | 68.5 | 0 | 63.0 | 697 NFkB conf=98.5;Gli-Sufu confirm=78.7;Gli cytotox=41.7;Wnt3a counter=0
CC1C/C(=C/c2ccncc2)C(=O)/C(=C/c2ccncc2)C1 (stereo not drawn) | 0 | 0 | 95.6 | 87.0 | 0 | 0 | 0 | 82.2 | 96.8
CCN1C=CC(=C2C(=O)c3ccccc3C2=O)C=C1 | 0 | - | 54.0 | 70.0 | 58.8 | 0 | 45.0 | 31.1 | 0
COc1cc(C(=O)Nc2ccc(C)cn2)ccc1OCC(=O)N1CCOCC1 | 0 | 0 | 0 | 0 | 0 | 0 | - | - | -
COc1cccc(CN(C)C(=O)c2ccc(OCC(=O)Nc3cccc(C(F)(F)F)c3)c(OC)c2)c1 | 0 | 0 | 55.8 | 77.4 | 0 | 0 | 61.5 | 0 | 76.4
N=c1ccn(CC(=O)c2ccc(-c3ccccc3)cc2)cc1 | 0 | 0 | 57.9 | 57.9 | 81.7 | 0 | 0 | 0 | 54.3 | Gli-Sufu confirm=84.2;Gli cytotox=0;Wnt3a counter=29.8
C/C(CC(=O)NCc1ccccc1)=N\NC(=O)c1cnccn1 | 0 | 0 | 0 | 0 | 0 | 0 | - | - | - | Gli-Sufu confirm=0;Gli cytotox=0;Wnt3a counter=0
CCOc1ccc(S(=O)(=O)NCc2ccncc2)cc1 | 0 | 0 | 71.7 | 70.2 | 82.1 | 99.7 | 69.8 | 0 | 62.8 | 697 NFkB conf=93.3;Gli-Sufu confirm=79.2;Gli cytotox=37.3;Wnt3a counter=47.0
N=c1c2c(n(Cc3ccc(Br)cc3)c3c1CCC3)CCCC2 | 0 | 0 | 53.4 | 68.3 | 88.2 | 52.0 | 0 | 24.3 | 60.6 | 697 NFkB conf=32.0;Gli-Sufu confirm=88.9;Gli cytotox=37.8;Wnt3a counter=54.2
Cc1nc2cc(NC(=O)c3ccc(Br)s3)ccc2s1 | 0 | 0 | 0 | 0 | 0 | 0 | 0 | - | -
O=C(Nc1ccc2oc(-c3ccccc3)nc2c1)C1CCCO1 (stereo not drawn) | 0 | - | 0 | 0 | 0 | 0 | - | - | -
CCOc1ccc(Br)cc1/C(C)=N\NC1=NCCN1 | 0 | 0 | 70.3 | 44.6 | 0 | 0 | 0 | 0 | 0
COc1cccc([C@@H]2Oc3ccc(OC)cc3C(=O)[C@H]2O)c1 | 0 | 0 | 0 | - | 0 | 0 | 0 | - | -
O=C(NNc1ccnc2cc(Cl)ccc12)C1CCCCC1 | 0 | 0 | 69.1 | 56.9 | 76.7 | 0 | 63.9 | 13.0 | 65.2 | Gli-Sufu confirm=76.1;Gli cytotox=35.4;Wnt3a counter=34.4
CCCCc1ccc(N/C(N)=N/c2nc(C)cc(C)n2)cc1 | 0 | 0 | 75.4 | 49.3 | 0 | 0 | 0 | 28.7 | 55.9
CCCN1C=CC(=C2C(=O)c3ccccc3C2=O)C=C1 | 0 | - | 69.4 | 85.1 | 78.5 | 43.5 | 74.7 | 72.9 | 84.9 | 697 NFkB conf=0
O=C1N(c2ccccc2)C[C@@H]2C[C@@H](c3cc4ccccc4o3)N3CCC[C@@]123 | 0 | - | 71.5 | 79.6 | 76.0 | 0 | 0 | 0 | 73.5
COc1cc(SC)ccc1C(=O)Nc1ccc(C)cc1 | 0 | 0 | 0 | 0 | 0 | 0 | 0 | - | -
O=C1CC/C=C\C[C@@H](CC(=O)N(CCO)Cc2ccccc2)C(=O)NC[C@@H](c2ccccc2)O1 | 0 | 0 | 0 | 0 | 0 | 0 | - | - | -
COc1ccc2c(c1)[nH]c1c(N3CCN(Cc4ccc5c(c4)OCO5)CC3)ncnc12 | 0 | - | 52.5 | 46.3 | 0 | 0 | 58.0 | 0 | 65.4
Cc1nc2ccc(S(=O)(=O)NCC(=O)NCc3ccccc3Cl)cc2s1 | - | - | - | 0 | - | - | - | - | -
CCC(=O)Nc1cccc(-c2ccc(N3CCCCC3)nn2)c1 | 0 | - | 0 | 0 | 0 | 0 | - | - | -
CCCCCCCCCCOC(=O)Cn1c(COc2ccccc2OC)[n+](C)c2ccccc21 | 0 | - | 56.8 | 43.8 | 84.8 | 38.7 | 60.2 | 0 | 0 | 697 NFkB conf=52.8
O=C(CNC(=O)c1ccc(S(=O)(=O)N2CCCC2)cc1)N/N=C/c1ccccc1Cl | 0 | - | 0 | 0 | 0 | 0 | - | - | -
SMILES | Cardio protect | H9c2 TAG inh | Jurkat NFkB inh | NR2F2 inh | Gli-Sufu block | 697 NFkB inh | Jurkat NFkB conf | VP16 Luc counter | NR2F2 inh conf | others
O=C(NCCc1ccccc1F)c1ccc2c(c1)OCCO2 | 0 | - | 76.3 | 96.2 | 69.0 | 55.4 | 81.8 | 63.1 | 83.7 | 697 NFkB conf=39.2
CCOc1ccccc1CNC(=O)c1cc2oc3ccccc3c2n1C | 0 | 0 | 0 | 0 | 0 | 0 | - | - | - | 697 NFkB conf=0
O=[N+]([O-])c1nn(-c2ccc3c(c2)OCCO3)n(O)c1=Nc1ccccc1 | 0 | - | 71.2 | 91.0 | - | 0 | 88.6 | 0 | 0
COC(=O)[C@]12C[C@H](CC(=O)N3CCN(C(=O)C4CC4)CC3)C(=O)N(Cc3cccc4ccccc34)C1=C[C@H](C(C)C)O[C@@H]2C1CC1 | - | - | - | 0 | - | - | - | - | -
O=C(CCC(=O)N1CCN(C2CCCC2)CC1)Nc1nnc(C(F)(F)F)s1 | 0 | - | 0 | 0 | 0 | 0 | - | - | -
COc1ccc(/C=C2\SC(=O)N(CCCC(=O)Nc3cc(Cl)ccc3C(=O)O)C2=O)cc1 | 0 | 0 | 72.5 | 100.6 | 73.9 | 91.8 | 83.0 | 88.8 | 101.1 | 697 NFkB conf=89.8
CCOC(=O)CC[C@@H]1CC[C@]2(CCCN(Cc3ccc(Cl)cc3)C2)O1 | - | - | - | 0 | - | - | - | - | -
CC(Nc1ncnc2ccccc12)c1ccccc1 (stereo not drawn) | 0 | - | 50.2 | 71.2 | 63.1 | 0 | 62.7 | 0 | 60.9 | Gli-Sufu confirm=72.9;Gli cytotox=34.4;Wnt3a counter=41.0
CC1=CC(=O)C(C(C)C)=C/C1=N/OS(=O)(=O)c1ccccc1 | 0 | 0 | 81.3 | 58.1 | 0 | 0 | 0 | 0 | 0
O=C(Nc1ccc(Cl)c(Cl)c1)C1CCCN(c2nnc(-n3cccc3)s2)C1 (stereo not drawn) | - | - | - | 0 | - | - | - | - | -
CC(C)(C)C(=O)Nc1ccc(NC(=O)c2ccco2)nc1 | 0 | - | 77.9 | 84.3 | 80.1 | 0 | 87.9 | 77.6 | 94.9
O=C(CN(C(=O)CCC(=O)Nc1nccs1)c1cccc(F)c1)NCC1CCCO1 (stereo not drawn) | 0 | 0 | 0 | 0 | 0 | 0 | - | - | -
CCC(O)C1CCN(C(=O)c2cc(COc3ccc4ncccc4c3)on2)CC1 (stereo not drawn) | 0 | - | 56.2 | 72.3 | 72.6 | 0 | 67.4 | 0 | 62.9 | Gli-Sufu confirm=65.0;Gli cytotox=0;Wnt3a counter=40.0

High-throughput results: PubChem, several laboratories
